Test results from article PMC4336329 (PLoS ONE, 2015).
In all, about 310,000 compounds went through this assay and about 14,000 (4.5%) showed an effect of 50% or more. Effects have a minus sign here. Only a selection was taken, and strong results are over-represented in it overall.

Each compound was assayed against human ether-à-go-go-related gene (hERG) potassium channel (human, UniProt Q12809) (assay: primary screen, population patch clamp on CHO cells stably expressing hERG; higher = less effect of the substance).
human ether-à-go-go-related gene (hERG) potassium channel, sequence (Q12809 whole entry, looked up): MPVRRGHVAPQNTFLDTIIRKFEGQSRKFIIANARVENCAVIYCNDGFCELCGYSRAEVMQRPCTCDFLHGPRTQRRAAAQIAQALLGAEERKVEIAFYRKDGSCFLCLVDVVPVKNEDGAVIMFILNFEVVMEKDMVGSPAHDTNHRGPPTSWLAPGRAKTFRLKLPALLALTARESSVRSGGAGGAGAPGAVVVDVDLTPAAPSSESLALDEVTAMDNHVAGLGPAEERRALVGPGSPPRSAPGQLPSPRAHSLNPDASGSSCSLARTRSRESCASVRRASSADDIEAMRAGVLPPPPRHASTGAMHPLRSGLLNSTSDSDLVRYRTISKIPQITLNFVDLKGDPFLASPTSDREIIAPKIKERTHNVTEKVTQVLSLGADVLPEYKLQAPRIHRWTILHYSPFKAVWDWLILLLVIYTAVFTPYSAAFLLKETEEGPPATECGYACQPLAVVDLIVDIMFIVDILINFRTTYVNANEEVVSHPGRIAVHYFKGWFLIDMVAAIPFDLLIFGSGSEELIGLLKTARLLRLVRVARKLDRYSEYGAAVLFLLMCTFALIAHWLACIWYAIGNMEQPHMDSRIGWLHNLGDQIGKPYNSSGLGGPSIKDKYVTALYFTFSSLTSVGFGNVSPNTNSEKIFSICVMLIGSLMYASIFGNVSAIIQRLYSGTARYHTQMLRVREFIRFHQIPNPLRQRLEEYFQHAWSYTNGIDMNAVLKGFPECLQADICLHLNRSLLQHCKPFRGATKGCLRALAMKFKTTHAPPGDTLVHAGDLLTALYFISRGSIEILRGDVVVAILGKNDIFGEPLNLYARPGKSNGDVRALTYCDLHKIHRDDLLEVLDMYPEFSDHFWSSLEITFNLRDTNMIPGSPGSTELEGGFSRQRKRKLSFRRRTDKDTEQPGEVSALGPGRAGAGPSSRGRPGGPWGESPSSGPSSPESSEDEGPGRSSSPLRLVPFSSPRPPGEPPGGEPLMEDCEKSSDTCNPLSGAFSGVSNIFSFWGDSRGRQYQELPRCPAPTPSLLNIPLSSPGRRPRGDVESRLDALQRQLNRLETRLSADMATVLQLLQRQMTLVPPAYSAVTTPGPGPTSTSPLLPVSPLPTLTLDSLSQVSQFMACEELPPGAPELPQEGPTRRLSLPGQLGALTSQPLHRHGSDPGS
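Also: peak tail current of the secondary pulse compared with the same well before compound.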

Structure (SMILES)	hERG current change (%, negative = inhibition) at 10uM [%]
COC(=O)[C@H](C)NC(=O)NCc1ccccc1	1.58
CCCN1CCN(c2nc(-c3cccs3)nc3ccccc23)CC1	-68.6
CC(=O)c1sc(N2CCOCC2)nc1-c1ccccc1	-6.27
COc1cccc(OC)c1OCCCNC1CCCC1.O=C(O)C(=O)O	-7.84
CCOC(=O)CSc1nnc(-c2c[nH]c3ccccc23)n1CC	-10.3
CCOc1ccc(C(=O)CC(=O)C(=O)NCCc2ccc(OC)c(OC)c2)cc1	-10
COc1ccc(OC)c(S(=O)(=O)N2CCC3(CC2)CC(=O)c2ccccc2O3)c1	-47.1
Cl.OC(CN1CC=C(/C=C/c2ccc(Br)cc2)CC1)c1ccccc1 (stereo not drawn)	-2.33
CC(=O)c1ccc(N2CCN(C(=O)c3ccco3)C(C)C2)c(F)c1 (stereo not drawn)	-49.9
CC(NC(=O)c1ccco1)C1CCCO1 (stereo not drawn)	-12.7
COc1cc2c(cc1OC)CN(c1ccc([N+](=O)[O-])cc1Cl)CC2	-41
CC(C)c1ccc(N(CC(=O)NCCc2ccccc2)C(=O)c2csnn2)cc1	-60
CCN(CCN1CCCC1)C(=O)C1CCC(=O)N(CCCN2CCOCC2)C1 (stereo not drawn)	12.8
O=C(N/N=C/c1cccnc1)c1cccc(Br)c1	10.4
COc1ccc(NC(=O)CCN2C(=O)c3ccncc3C2=O)cc1OC	-7.46
COc1ccc(S(=O)(=O)N2CCCCCC2)cc1C(=O)NCc1cccs1	-68.3
O=C(Nc1cccc(C(F)(F)F)c1)Oc1ccc(Cl)c2cccnc12	9.96
COc1ccccc1CNC(=S)Nc1ccc2nc(N3CCN(C)CC3)cc(C)c2c1	-1.77
O=C1CN(C(=O)c2cc3ccccc3oc2=O)C(c2ccccc2)c2cc(F)ccc2N1 (stereo not drawn)	-33.9
COc1ccc(S(=O)(=O)NNC(=O)Nc2ccc(C)cc2C)c(OC)c1	-1.37
COc1ccc(OC)c(C(=O)COC(=O)c2c(OC)cccc2OC)c1	8.03
O=C(CN1CCN(Cc2ccccc2)C1=O)NCc1cccs1	1.2
CCc1ccccc1NC(=O)c1cc(=O)c2ccccc2o1	-1.16
Cc1cc(N2CCN(C(=O)c3ccco3)CC2)c2ccccc2n1	-71.8

Structure (SMILES)	hERG current change (%, negative = inhibition) at 10uM [%]
Cc1ccc(S(=O)(=O)N(Cc2ccc(F)cc2)Cc2ccco2)cc1	2.28
CCN1CCN(CCCNC(=O)C2c3ccccc3C(=O)N(c3ccc(OC)cc3)C2c2ccc(OC)cc2)CC1 (stereo not drawn)	1.22
Cc1ccc(C2CC(=O)N(c3ccc(F)cc3)C3=C2C(=O)CCC3)cc1 (stereo not drawn)	0.885
CC1(C)C2CCC1(C)C(OC(=O)C[n+]1ccccc1N)C2.[Br-] (stereo not drawn)	-35.3
COc1cccc(N2CCN(CC(=O)NCc3ccccc3)CC2)c1	-5.53
Cl.OCCN(CCO)CC(O)CN(c1ccccc1)c1ccccc1 (stereo not drawn)	-14.6
CCOc1ccccc1N1C(=O)NC(=O)C(CCc2ccncc2)(CCc2ccncc2)C1=O	-29.6
C=C1C(=O)O[C@@H]2C[C@@H](C)[C@H]3C=CC(=O)[C@]3(O)C[C@@H]12	19.3
COc1ccc(OCC(=O)NCCS(=O)(=O)N2CCN(c3ccc(F)cc3)CC2)cc1	-8.69
O=C(COC(=O)c1cc(S(=O)(=O)NCc2ccccc2)ccc1O)c1cc2ccccc2o1	11.9
O=C(NCCN1CCOCC1)c1cc2sccc2n1Cc1ccc(Cl)cc1	-59.9
Cl.OC(CNCc1ccccc1)COCc1ccc(Cl)cc1 (stereo not drawn)	-50.3
Cc1ccc(Cl)c(OCC(=O)Nc2ccccc2C(=O)NC2CC2)c1	3.5
CC(=O)N1CCN(S(=O)(=O)c2cccc(C(=O)NCCC3=CCCCC3)c2)CC1	-8.54
CC(NC(=O)c1ccc(CS(C)(=O)=O)cc1)c1ccc(-n2ccnc2)cc1 (stereo not drawn)	-1.32
O=C(CN1CC[n+]2c(-c3cccs3)csc21)c1ccc(Br)cc1.[Br-]	-45.9
O=C(c1ccco1)N1CCN(C(c2ccccc2Cl)c2nnnn2Cc2cccs2)CC1 (stereo not drawn)	-56.2
CCc1cccc(CC)c1NC(=S)NCc1nc2ccccc2[nH]1	3.09
COc1ccccc1CN1CCN(Cc2cc(OC)c(OC)cc2OC)CC1.O=C(O)C(=O)O	-11.2
Cc1ccc(-n2ncc3c2CCCC3NC(=O)CSc2ccccn2)cc1C (stereo not drawn)	-17.2
COc1ccc(NC(=O)C2CCCCN2N)cc1OCC(C)C.O=C(O)C(=O)O (stereo not drawn)	-5.25
Cc1cccc(-c2nc3ccccc3c3nncn23)c1	-12.1
OC(COc1ccc(OCc2ccccc2)cc1)CN1CCOCC1 (stereo not drawn)	-17
O=C(C1CCCN(S(=O)(=O)c2ccc(Br)s2)C1)N1CCCCCC1 (stereo not drawn)	-11.8

Structure (SMILES)	hERG current change (%, negative = inhibition) at 10uM [%]
CCN(Cc1ccncc1)Cc1ccc(OC)c(OC)c1.O=C(O)C(=O)O	-6.49
CC1CC(C)CN(C(=S)Nc2ccc(SC(F)F)cc2)C1 (stereo not drawn)	-51.8
C1=C(c2ccccc2)CCN(c2nc3ccccc3n3cnnc23)C1	-8.21
N#Cc1ccc(Oc2ccc(S(=O)(=O)N3CCCCC3)cn2)cc1	-24.7
CC(=O)Nc1ccc(S(=O)(=O)Oc2ccc(C(=S)N3CCCCC3)cc2)cc1	-16.6
Cc1cccc(NC(=S)NCCN2CCOCC2)c1C	13.9
Cc1ccccc1C(=O)NC(=S)N(C)C1CCCCC1	21.2
CCc1cc(=O)oc2cc(C)cc(OC(C)C(=O)NCc3ccncc3)c12 (stereo not drawn)	-56.8
O=C(c1ccc2c(c1)OCCO2)C1CCN(C(=O)c2ccc(F)cc2)CC1	-13
CN(C)C(=O)CCC(=O)N1CCCC(C(=O)c2ccc3c4c(cccc24)CC3)C1 (stereo not drawn)	-20.2
COc1ccc(/C=C(\C#N)C(=O)NC(C)c2ccccc2)cc1O (stereo not drawn)	-24.2
Cc1ccc(-c2nnc3c4ccccc4c(C)nn23)cc1S(=O)(=O)N1CCN(C)CC1	-6.7
O=[N+]([O-])c1ccc(CSc2nc3ccccc3[nH]2)cc1	-54.2
CN(CC#CCC(c1ccccc1)c1ccccc1)C(C)(C)C.Cl	-83.3
Cc1ccc(CCSCC(=O)O)cn1	18.9
COc1cc(O)c(C(CCN2CCCCC2)c2cc(OC)c(OC)c(OC)c2)c(OC)c1 (stereo not drawn)	4.24
O=C(CN1CCN(CC(=O)Nc2ccccc2Cl)CC1)Nc1ccc2c(c1)OCCO2	-68.7
COc1ccc(N2CCN(CCCNC(=O)C(=O)c3c(C)[nH]c4ccccc34)CC2)cc1	-53.3
COc1ccc(S(=O)(=O)N2CCN(CC(=O)Nc3cccc(OC)c3)CC2)cc1	-31.4
O=C(O)c1ccc(Cl)c(NC(=S)NC(=O)c2cccc(COc3ccccc3)c2)c1	30.4
Cc1occc1C(=O)NNS(=O)(=O)c1ccc(Cl)cc1	7.64
CCOc1ccc(NC(=O)CN2CCN(CC(=O)Nc3ccc(F)cc3)CC2)cc1	-77.2
CCc1cc(C(=O)N2CCN(c3ncc(C(F)(F)F)cc3Cl)CC2)sc1C	-3.1
COc1ccc(CN2CCN(Cc3cn(C)nc3-c3ccccc3)CC2CCO)c(C)c1C (stereo not drawn)	-72.4

Structure (SMILES)	hERG current change (%, negative = inhibition) at 10uM [%]
CCCNC(=O)c1cn(CC)c2cc(N3CCN(C(=O)c4ccco4)CC3)c(F)cc2c1=O	-67
Cc1ccc(-c2nc(CSCC(=O)NCCN3CCN(Cc4ccccc4)CC3)c(C)o2)cc1	-65.2
COc1ccc(NC(=O)CN2CCN(S(=O)(=O)c3ccc(C(C)C)cc3)CC2)cc1OC	-66.5
O=C1N(Cc2cccnc2)C[C@@H]2C[C@@H](c3ccc(C(F)(F)F)cc3)N3CCC[C@@]123	-53.9
Cc1cc(=O)n2nc(N3CCC(C(=O)NCc4ccccc4)CC3)sc2n1	-3.68
CCOC(=O)N1CCN(C(=O)/C=C/c2ccc([N+](=O)[O-])cc2)CC1	-70.6
Cc1nc(SCC(=O)NC2CCCC2)[nH]c(=O)c1Cc1ccccc1	7.93
CCOc1cc(C(=S)N2CCOCC2)ccc1OS(=O)(=O)c1ccc(Br)cc1	-1.54
CC(C)CC(=O)Nc1ncnc2c1C(=O)CC(C)(C)C2	-0.157
Cc1ccc2nc(SCC(=O)N3CC(C)OC(C)C3)nc(=O)n2c1 (stereo not drawn)	-13
O=C(O)c1ccccc1C(=O)Nc1ccc(S(=O)(=O)N2CCCC2)cc1	22.3
O=C(OCc1ccccc1)C1=NNC2C(=O)N(Cc3ccccc3)C(=O)C12 (stereo not drawn)	16.2
Cc1onc(C(=O)N2CCOCC2)c1[N+](=O)[O-]	19.8
CCCCn1c(O)c(N=Nc2ccccn2)c2ccccc21	7.6
CCOC(=O)C1(CCCc2ccccc2)CCN(C(=O)CCC2=NNC(=O)CC2)CC1	11.8
C=CCc1ccccc1OCC(O)CNC (stereo not drawn)	12
CCCCN(C)Cc1c(C)[nH]c2ccc(OCC)cc2c1=O	-39.9
O=C(NC1CCCC1)c1cc(-c2ccc(Cl)cc2Cl)on1	7.16
COc1cccc(CN(C)C(=O)c2ccc(N3CCCC3)c([N+](=O)[O-])c2)c1	-45.3
O=C1c2ccccc2S(=O)(=O)N1CCOc1ccc(F)cc1	-27.6
N#CCSc1nc(-c2ccccc2)nc2ccccc12	7.83
Cc1cc(C(=O)COC(=O)CC2Sc3ccccc3NC2=O)c(C)n1-c1ccccc1 (stereo not drawn)	28
Cc1ccc(-n2c(-c3ccccc3)c[n+]3c2CCC3)cc1.[Br-]	-50.7
CCc1noc(C)c1C(=O)OCC(=O)c1ccc(OC)c(OC)c1	-5.3
